From PubChem BioAssay
Values joined by “and” are separate entries in the source; they are usually repeats but may differ in a detail not shown here. Equal entries are not always repeated. Some compounds were tested as several samples or in several runs, with calls that do not always agree. Active and inactive are the calls of the source. Unless noted, no rule for the calls is given here.

Tests used:
[1] = kinase inhibitors against Plasmodium liver-stage infection, cell-based, known kinase inhibitor set, luminescence, hepatoma host viability (AID 624392); details: Plasmodium liver stage in hepatoma cells, luciferase luminescence, concentration not given here; liver cell % of control: measured here: host liver cell viability; parasite % of control: stronger effect = lower value;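 also: infected cells incubated roughly two days before readout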
[2] = modulators of glucocorticoid suppression of NF-kB, cell-based, luciferase, IL-1B stimulus, dexamethasone (AID 624486); details: NF-kB luciferase reporter, IL-1B + dexamethasone, luminescence; percent of negative control (+Dex): actives lie on both sides, concentration not given here; z-score: measured here: IL-1B alone, no Dex;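 as to percent of negative control (+Dex): 100% = mean signal of vehicle control wells on the plate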
[3] = kinase inhibitors altering Pseudomonas killing of worms, whole organism (AID 651566);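 also: tested at 14 µM; sign flipped so higher z means a lower ratio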; details: C. elegans killed by P. aeruginosa, survival ratio
[4] = activators of macrophage pro-inflammatory response, cell-based, murine, luminescence (AID 652131); details: murine macrophage pro-inflammatory reporter, stronger effect = higher value
[5] = biological target: Cellular tumor antigen p53 (Homo sapiens) (UniProt P04637); test: kinase inhibitors altering GFP-p53 stability in HPV16-positive cells, imaging, known kinase inhibitor set, EGFP/DsRed ratio (AID 1053116); details: stronger effect = higher value; EGFP object count: measured here: GFP-p53 positive objects count;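 also: cells exposed to compounds for 24 h at 37 °C before reading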
[6] = IRF3 reporter activation in THP-1 macrophages, cell-based, PMA-stimulated THP-1, luminescence (AID 1053176); details: PMA-differentiated THP-1, IRF3 reporter luminescence; stronger effect = higher value
[7] = survival rescue of mitochondrial mutant cells in low glucose, primary screen, MELAS cybrids, Rieske KO mouse fibroblasts, CellTiter-Glo (AID 1508586;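 active = mean z-score across replicates of 1.96 or higher in either the MELAS or the Rieske mutant cell line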;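 also: z relative to plate mean and SD of compound and empty wells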)
[8] = MELAS cybrid survival, CellTiter-Glo 48 h, stronger effect = higher value
[9] = Rieske KO mouse fibroblast survival, CellTiter-Glo 72 h

Cellular tumor antigen p53 (Homo sapiens), sequence (P04637 whole entry, looked up): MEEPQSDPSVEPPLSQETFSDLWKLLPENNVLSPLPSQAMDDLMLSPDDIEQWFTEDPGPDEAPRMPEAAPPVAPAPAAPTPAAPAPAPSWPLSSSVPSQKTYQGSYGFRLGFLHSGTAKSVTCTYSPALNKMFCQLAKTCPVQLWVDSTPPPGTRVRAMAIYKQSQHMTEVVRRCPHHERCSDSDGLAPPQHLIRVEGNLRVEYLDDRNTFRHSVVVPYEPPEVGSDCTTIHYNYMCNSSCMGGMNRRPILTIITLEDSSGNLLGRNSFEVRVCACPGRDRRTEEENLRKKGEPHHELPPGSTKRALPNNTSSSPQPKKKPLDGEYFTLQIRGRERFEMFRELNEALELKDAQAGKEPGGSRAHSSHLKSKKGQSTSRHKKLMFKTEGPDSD

Row | Compound | liver cell % of control [1] | parasite % of control [1] | percent of negative control (+Dex) [2] | z-score [2] | z-score [3] | z-score [4] | EGFP object count [5] | EGFP/DsRed ratio [5] | fraction signal [6] | z-score [7, 8] | z-score [7, 9]
1 | Cc1ccc(NC(=O)c2ccoc2)cc1-c1ccc(C(=O)NCC2CC2)cc1 | 104% | 120% (inactive) | 99.5% (inactive) | 0.73 | 0.02 (inactive) | -0.057 (inactive) | 2 | 0.0344 (inactive) | -0.016 (inactive) | -1.06 (inactive) | -0.276
2 | Fc1ccc(-c2ncn(C3CCNCC3)c2-c2ccnc(Oc3ccc4c(c3)OCO4)n2)cc1 | 71.9% | 187% (inactive) | 107% (inactive) | 0.635 | 0.22 (inactive) | 0.062 (inactive) | 6.5 | 0.159 (inactive) | -0.0065 (inactive) | -0.249 (inactive) | -0.36
3 | COc1ccc2cc(-c3c(-c4ccncc4)nc(-c4ccc(S(C)=O)cc4C)n3C)ccc2c1 (centres undefined) | 94.7% | 66.8% (inactive) | 94% (inactive) | 0.56 | 0.7 (inactive) | 0.465 (inactive) | 2.5 | 0.206 (inactive) | -0.007 (inactive) | 0.0666 (inactive) | -0.0858
4 | NS(=O)(=O)c1cccc(NC2CC(c3ccc(F)cc3)NN2)c1 (centres undefined) | 86.1% | 117% (inactive) | 92.5% (inactive) | 0.55 | 0.39 (inactive) | 4.5 (inactive) | 7.5 | 0.474 (inactive) | -0.0055 (inactive) | 1.38 (inactive) | -0.322
5 | CNC(=O)c1cncc(/C=C/c2c(C)cccc2C)c1 | 106% | 86.6% (inactive) | 91.5% (inactive) | 0.11 | 0.025 (inactive) | -0.466 (inactive) | 4 | 0.149 (inactive) | 0.0135 (inactive) | 1.23 (inactive) | 0.0124
6 | CCc1cccc(NC(=O)Nc2ccc(Oc3ccc4nc(NC(=O)OC)[nH]c4c3)cc2)c1 | 93.1% | 128% (inactive) | 106% (inactive) | 0.55 | -0.175 (inactive) | 0.13 (inactive) | 106 | 1.83 (active) | -0.002 (inactive) | -0.411 (inactive) | -0.621
7 | N#Cc1ccc(Oc2nccc(-c3c(-c4ccc(F)cc4)ncn3C3CCNCC3)n2)cc1 | 76.8% | 142% (inactive) | 90.5% (inactive) | 0.29 | 0.255 (inactive) | -0.275 (inactive) | 1 | 0.00276 (inactive) | -0.0025 (inactive) | -0.193 (inactive) | -0.456
8 | c1ccc(Oc2ccc(Nc3ncc(-c4ccccc4)o3)cc2)cc1 | 103% | 102% (inactive) | 110% (inactive) | 1.91 | 0.1 (inactive) | 3.61 (inactive) | 4.5 | 0.122 (inactive) | 0.0065 (inactive) | -0.198 (inactive) | -0.417
9 | Cc1nc(-c2ccccc2)n2nc(NCCCN3CCOCC3)ncc12 | 97.3% | 149% (inactive) | 102% (inactive) | 1.35 | -0.095 (inactive) | -1.16 (inactive) | 4.5 | 0.201 (inactive) | -0.0105 (inactive) | -0.231 (inactive) | -0.21
10 | COC(=O)Nc1nc2ccc(Oc3cccc(NC(=O)Nc4cc(C(F)(F)F)ccc4F)c3)cc2[nH]1 | 103% | 148% (inactive) | 104% (inactive) | 2.25 | 1.03 (inactive) | 4.52 (inactive) | 4 | 0.18 (inactive) | -0.0045 (inactive) | -0.76 (inactive) | 0.691
11 | CCCN1CCC(Oc2cc(Nc3nc(Nc4cccc(F)c4C(N)=O)c4cc[nH]c4n3)c(OC)cc2Cl)CC1 | 60.5% | 168% (inactive) | 77.5% (inactive) | -0.445 | 0.48 (inactive) | -0.663 (inactive) | 67.5 | 0.575 (active) | 0.0095 (inactive) | 0.312 (inactive) | 0.375
12 | CCC(=O)Nc1ccc(C)c(-c2ccc(C(=O)NCC3CC3)cc2)c1 | 51.4% | 136% (inactive) | 103% (inactive) | 1.16 | 0.67 (inactive) | 1.18 (inactive) | 3 | 0.0318 (inactive) | 0.001 (inactive) | -0.0107 (inactive) | -0.287
13 | O=C1NC(=O)C(c2cccc(Cl)c2)=C1Nc1ccc(O)c(Cl)c1 | 112% | 102% (inactive) | 93% (inactive) | 0.42 | -0.775 (inactive) | 0.127 (inactive) | 5 | 0.0621 (inactive) | -0.0075 (inactive) | -1.05 (inactive) | -0.373
14 | Cc1ccc2[nH]c(O)c(N=Nc3ccc(S(N)(=O)=O)cc3)c2c1 | 164% | 128% (inactive) | 102% (inactive) | 0.885 | -0.295 (inactive) | -0.079 (inactive) | 5 | 0.439 (inactive) | -0.0055 (inactive) | -0.101 (inactive) | -0.00523
15 | Cc1nnc(-c2ccc(C)c(-c3ccc(C(=O)Nc4cccc(C#N)c4)cc3)c2)o1 | 117% | 154% (inactive) | 100% (inactive) | 0.575 | -0.18 (inactive) | -0.619 (inactive) | 1.5 | 0.0236 (inactive) | -0.004 (inactive) | -0.755 (inactive) | -0.283
16 | O=C1Nc2ccc(C(=O)c3ccco3)cc2/C1=C/c1cc(Cl)c(O)c(Cl)c1 | 143% | 74.2% (inactive) | 91% (inactive) | 0.035 | 0.21 (inactive) | -0.774 (inactive) | 4.5 | 0.0627 (inactive) | -0.005 (inactive) | -1.39 (inactive) | -0.429
17 | FC(F)(F)c1cccc(Nc2nccc(-c3cnn4nc(-c5ccccc5)ccc34)n2)c1 | 97.2% | 79.6% (inactive) | 86.5% (inactive) | -0.085 | 1.3 (inactive) | -0.793 (inactive) | 4.5 | 0.154 (inactive) | -0.0005 (inactive) | 1.22 (inactive) | -0.183
18 | CCc1ccc(Oc2nccc(-c3c(-c4ccc(F)cc4)ncn3C3CCNCC3)n2)cc1 | 78.5% | 140% (inactive) | 104% (inactive) | 0.41 | 0.125 (inactive) | -0.495 (inactive) | 4.5 | 0.0563 (inactive) | -0.0095 (inactive) | -0.158 (inactive) | -0.111
19 | CCCNc1cccc(-n2ncc3c(N/N=C/c4ccncc4)ncnc32)c1 | 95.8% | 39.7% (inactive) | 90% (inactive) | -0.38 | 0.37 (inactive) | -1.11 (inactive) | 8.5 | 0.328 (inactive) | -0.005 (inactive) | 1.12 (inactive) | -0.108
20 | COc1cc(Nc2nccc(Nc3ccc4c(C)[nH]nc4c3)n2)cc(OC)c1OC | 142% | 247% (inactive) | 68% (inactive) | -1.93 | -0.535 (inactive) | 2.91 (inactive) | 2 | 0.0182 (inactive) | -0.01 (inactive) | -0.786 | 5.33
21 | NCc1ccc(-n2c(-c3nonc3N)nc3cnccc32)cc1 | 104% | 162% (inactive) | 58% (inactive) | -3.59 | -0.655 (inactive) | -1.05 (inactive) | 1 | 0.0079 (inactive) | 0.003 (inactive) | -0.95 (inactive) | -0.216
22 | COc1ccc2c(-c3ccnc(Nc4cccc(OC(F)(F)F)c4)n3)cnn2n1 | 77.9% | 166% (inactive) | 91% (inactive) | -0.08 | -0.6 (inactive) | -0.916 (inactive) | 5.5 | 0.0552 (inactive) | -0.005 (inactive) | 0.611 (inactive) | -0.245
23 | CN1CCC(C(=O)Nc2n[nH]c3nc(-c4ccc(O)cc4)c(Br)cc23)CC1 | 51.2% and 53.8% | 292% (inactive) and 294% (inactive) | 108% (inactive) and 100% (inactive) | -0.82 and -0.48 | 0.21 (inactive) and -0.175 (inactive) | -0.483 (inactive) and -0.641 (inactive) | 2.5 and 3 | 0.0956 (inactive) and 0.0438 (inactive) | 0.0155 (inactive) and 0.0035 (inactive) | -0.719 (inactive) and 2.2 (active) | -0.17 and -0.0758
24 | COc1cc2ncnc(Nc3ccc(C)c(O)c3)c2cc1OC | 56.5% | 110% (inactive) | 65.5% (inactive) | -2.25 | 0.58 (inactive) | 2.59 (inactive) | 6 | 0.129 (inactive) | 0.0075 (inactive) | 1.32 (inactive) | -0.31
25 | CN1CCC(n2cnc(-c3ccc(F)cc3)c2-c2ccnc(Nc3ccccc3)n2)CC1 | 67.1% | 74.5% (inactive) | 101% (inactive) | -0.08 | 0.955 (inactive) | 0.813 (inactive) | 3 | 0.0706 (inactive) | 0.005 (inactive) | -0.528 (inactive) | -0.322
26 | Clc1ccc(-c2nn3ncccc3c2-c2ccnc(Nc3ccccc3)n2)cc1 | 149% | 29.7% (inactive) | 84% (inactive) | -0.705 | 0.79 (inactive) | 0.464 (inactive) | 4 | 0.304 (inactive) | -0.004 (inactive) | 0.298 (inactive) | -0.499
27 | COc1ccc2ncnc(Nc3ccc(OCc4ccccc4)cc3)c2c1 | 120% | 92.8% (inactive) | 88% (inactive) | -0.885 | 0.35 (inactive) | 1.39 (inactive) | 4 | 0.134 (inactive) | -0.023 (inactive) | -0.876 (inactive) | -0.262
28 | Cc1ccc2c(-c3ccnc(Nc4ccc5c(c4)OCCO5)n3)c(-c3ccc(C(F)(F)F)cc3)nn2n1 | 142% | 33.6% (inactive) | 86% (inactive) | -0.095 | -1.23 (inactive) | 0.821 (inactive) | 1.5 | 0.0121 (inactive) | 0.002 (inactive) | -0.379 (inactive) | 0.474
29 | Cc1ccc(O)cc1Nc1ccnc2ccc(S(C)(=O)=O)cc12 | 79.8% | 60.9% (inactive) | 60.5% (inactive) | -3.46 | 0.285 (inactive) | 0.671 (inactive) | 3 | 0.0595 (inactive) | -0.007 (inactive) | -0.116 | 3.87
